The list is not random: actives were taken first. Their share in the collection is about 5.9%.
HSF1 activator – increases HSF-1 driven luciferase reporter signal | 300,000 tested, 1.7% active | NIH3T3-HGL HSF-1 luciferase reporter, MG132, 8 h; 100% = twice DMSO control signal | activation, % at 9 µM;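 active = mean replicate activation of at least 50% with a set share of replicates each reaching 50%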;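 note: 0% = median of the neutral control wells and 100% = twice that signal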
FXN GAA850 act – increases GAA850 frataxin promoter reporter activity. HEK293 lucGAA850 FXN promoter luciferase reporter, 24 h; percent of 10 µM SAHA response. activation, % at 6 µM. 360,000 tested, 0.56% active;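 active = activation above the average of all compounds screened plus 3 SD, cutoff fixed separately per campaign, cut at about 7.5% in these data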;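 note: 0% = DMSO wells and 100% = 10 µM SAHA wells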
HSF1 inh – HSF1 inhibition; activity change, negative = inhibition, % at 7.5 µM (by protocol); 300,000 tested, 0.77% active; NIH3T3-HGL HSE-luciferase, MG132-induced, luminescence 8 h; stronger effect = lower value;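 active = more than half of replicate wells show activity change below -50%, luminescence cut by over half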;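 note: luciferase reports HSF-1 transcriptional activity via heat shock element; 0% = median of DMSO wells and -100% = zero luminescence signal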
HSP90 refold inh – blocks HSP90-mediated luciferase refolding in reticulocyte lysate. inhibition, % at 5.6 µM. Rabbit reticulocyte lysate, luciferase refolding luminescence, 3 h. AID 1789. 290,000 tested, 0.91% active;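 active = inhibition above the screen-wide mean plus 3 SD, computed separately per campaign, cut at about 16% in these data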;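 note: 0% = DMSO wells and 100% = 60 µM geldanamycin wells; inhibitors lower the luminescence because luciferase stays unfolded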
AHR act – activators of human aryl hydrocarbon receptor; activation, % at 5 µM; AHR-responsive luciferase reporter cells, luminescence; 320,000 tested, 2.5% active; AID 2796; in the data active = activation above about 47%;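 note: 0% = vehicle wells and 100% = reference agonist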
NR0B1 inh – inhibitors of human orphan nuclear receptor DAX1 (NR0B1). HEK293 Gal4-DAX1 luciferase reporter, luminescence. P51843. inhibition, % at 6.75 µM. 340,000 tested, 0.99% active. AID 504766;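 active = inhibition above the mean over all tested compounds plus 3 SD, cut at about 4.2% in these data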;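 note: 0% = DAX1-transfected cells with DMSO and 100% = empty-vector control cells with DMSO; inhibition shows as a rise in luminescence from relieved DAX1 repression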
Target sequence (P51843 207-470 limits assumed): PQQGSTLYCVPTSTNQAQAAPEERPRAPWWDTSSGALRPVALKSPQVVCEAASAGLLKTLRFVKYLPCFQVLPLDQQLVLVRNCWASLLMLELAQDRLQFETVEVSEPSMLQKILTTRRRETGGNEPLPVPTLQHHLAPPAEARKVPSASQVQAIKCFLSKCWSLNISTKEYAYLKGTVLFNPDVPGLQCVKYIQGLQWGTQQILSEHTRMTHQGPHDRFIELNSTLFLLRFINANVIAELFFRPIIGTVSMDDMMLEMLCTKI
Starred values were filed as active, the others as inactive; nt = not tested or not shown.

SMILES	HSF1 activator	FXN GAA850 act	HSF1 inh	HSP90 refold inh	AHR act	NR0B1 inh
Cc1ccc(S(=O)(=O)N2CCCCC2C)cc1[N+](=O)[O-] (stereo unspecified)	0.6	-0.4	-9.6	16.4*	2.4	0.0
O=C(Nc1cccc(S(=O)(=O)N2CCCCC2)c1)c1ccc([N+](=O)[O-])o1	73.5*	2.1	55.6	-0.8	-1.0	-2.2
O=C(COC(=O)c1cc([N+](=O)[O-])ccc1N1CCOCC1)Nc1ncc(Cl)cc1Cl	4.9	0.9	-3.6	-3.7	30.3	0.1
CN(Cc1nc2ccccc2c(=O)[nH]1)c1ccccc1	34.6	-3.0	16.9	6.3	8.3	5.3*
CC(C)c1ccc(/C=C2\C(=O)N(CCN3CCOCC3)C(=S)N2C)cc1	66.3*	1.0	24.0	1.2	5.0	nt
Cc1ccc(C2N=C(N)Nc3nc4ccccc4n32)cc1 (stereo unspecified)	-15.4	2.4	-3.3	3.0	0.5	1.6
Fc1ccccc1-c1nc(-c2ccc(-c3nn[nH]n3)cc2)no1	nt	2.4	nt	nt	12.0	4.1
CC1=CC(C2CC(=O)N(c3ccccc3C)C2=O)CC2C(=O)N(c3ccccc3C)C(=O)C12 (stereo unspecified)	12.5	1.3	-2.7	-0.5	6.3	-0.5
COC(=O)CCC(=O)NNC(=O)c1cccc(Br)c1	-73.1	3.8	-66.6*	-1.0	5.9	-0.3
COc1cccc(N(CC(=O)Nc2ccccc2C(=O)N2CCCC2)S(C)(=O)=O)c1	-8.3	-0.9	0.5	1.1	-0.9	2.9
N#Cc1c(SCc2ccc(Cl)cc2)sc(C(=O)c2ccccc2)c1N	3.4	0.6	0.9	-4.0	3.6	-0.5
Cc1cc(C(=O)CCC(=O)NCC(=O)Nc2c(C)cccc2C)c(C)s1	nt	-2.0	nt	nt	0.9	0.7
N#C/C(=C\c1ccc(OCc2ccc(F)cc2)cc1)C(=O)Nc1cccc(C(=O)O)c1	26.1	2.6	35.0	-1.0	20.2	1.8
Nc1c(C(=O)Nc2ccccc2)sc2nc3c(c(-c4ccco4)c12)CCCC3	10.9	3.8	24.0	1.7	-1.9	0.5
COc1ccc(OC)c(NC(=O)c2oc3ccccc3c2NC(=O)C2CC2)c1	12.7	2.8	1.4	0.8	10.9	0.5
Oc1c(CN2CCCCC2)cc(Br)c2cccnc12	-58.3	0.8	-60.2*	6.8	20.3	-1.1
Cc1ccc(CN2CCNC(=O)C2CC(=O)NCC(F)(F)F)o1 (stereo unspecified)	15.8	1.7	3.6	1.6	0.0	1.4
COCCOC(=O)c1[nH]c2c(c1C)C(=O)C(C(=O)OC)C(C)C2 (stereo unspecified)	42.3	4.9	18.6	0.5	31.4	3.1
CC(C(=O)OCC(=O)NC1CCCCC1)N1C(=O)c2ccccc2C1=O (stereo unspecified)	nt	-0.5	nt	nt	-0.6	-0.2
CC(C)COc1ccc(-c2cc(C(=O)NN)[nH]n2)cc1	52.1*	5.0	11.7	15.1	5.4	0.0
Cc1ccc(NC(=O)N2CCC(NC(=O)c3cccc(F)c3)CC2)cc1	-21.2	-1.2	-10.2	2.9	-1.8	0.1
COc1cc(C(=O)Nc2ccc(S(=O)(=O)Nc3cc(C)nc(C)n3)cc2)cc(OC)c1OC	-18.2	-0.4	-6.4	0.9	-2.5	6.4*
COc1ccc(NC(=O)Nc2ccccc2F)c(C)c1	22.9	0.1	0.1	0.2	6.9	0.1
Cn1cncc1C#Cc1ccc2cc(CCO)oc(=O)c2c1	nt	4.9	nt	nt	48.5*	0.1
COc1ccc(-c2cc(C(F)(F)F)nc(S(C)(=O)=O)n2)cc1	320.9*	4.9	261.9	7.4	-0.3	-2.2
SMILES	HSF1 activator	FXN GAA850 act	HSF1 inh	HSP90 refold inh	AHR act	NR0B1 inh
Cc1ccc(C(=O)c2oc3ccc(Cl)cc3c2NC(=O)CN2CCN(C)CC2)cc1	-10.7	1.9	2.1	0.3	4.0	0.2
Cc1nc(-c2ccc(C(=O)Nc3cccc(Br)c3)cc2)cs1	55.9*	-1.1	14.3	10.3	-11.1	-3.3
c1ccc2c(c1)nnn1c3ccccc3nc21	61.6*	nt	28.7	11.5	10.2	nt
CCOC12NC(=O)CC(=O)N1C(c1ccccc1)=CS2 (stereo unspecified)	nt	-2.0	nt	2.5	-1.4	4.5*
CCOc1cc(/C=C\[N+](=O)[O-])ccc1OCC(=O)N1CCOCC1	310.5*	3.2	188.5	-7.4	1.4	-0.7
CC/C(=N/Nc1cccc(Cl)c1)c1cnnc(SC)n1	-19.8	4.1	-9.7	-1.6	9.4	4.6*
O=c1cc(-c2ccc(O)c(O)c2)oc2ccc3ccccc3c12	nt	-0.7	nt	nt	nt	-3.9
Cc1nc2ccccn2c1C(=O)/C=C/c1ccc(F)cc1	199.7*	1.5	175.1	-2.1	-7.3	1.5
CN=c1c([N+](=O)[O-])nn(-c2ccc3c(c2)OCCO3)n1O	-9.1	1.3	-1.0	0.1	22.2	-0.4
CN(C1CCCCC1)S(=O)(=O)c1ccc2c(c1)c(=O)c(C(=O)NCCCN1CCCC1)cn2C	1.1	-0.4	-0.4	-3.2	-1.1	4.9*

High-throughput results as filed in PubChem.
